Compound activity (PubChem)
ATXN2 expr inh – Primary qHTS for Inhibitors of ATXN expression. HEK-293 ATXN2-luciferase reporter, luminescence, 24 h. Potency, µM (titrated, usually from 57 µM), usual class: inhibitors. actives 0.72% (n = 360,000); also: nearly all actives have a fitted effect of over 55% in size
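qHTS (up to 57 uM final) was run with 24 h compound exposure of reporter cells at 37 °C. Each well was multiplexed: SteadyGlo luminescence measured ATXN2-luciferase expression after a fluorogenic Gly-Phe-AFC viability readout (25 uM final).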
HT1080NT lethal – qHTS for induction of synthetic lethality in tumor cells producing 2HG: qHTS for the HT-1080-NT fibrosarcoma cell line. Potency, µM (doses to about 46.1 µM), usual class: cytotoxic. actives 1.6% (n = 360,000). HT-1080-NT fibrosarcoma viability, CellTiter-Glo ATP luminescence, 48 h. AID 686970, 2013;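 also: NT is the 2HG producing partner of a matched IDH1 knockdown line; nearly all actives have a fitted effect of over 55% in size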
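Viability by CellTiter-Glo luminescence after 48 h compound exposure at 37C of HT-1080-NT cells (750/well, RPMI, 5% FBS). % activity scaled between DMSO wells and medium-only wells, then curve-fitted and categorized by curve class.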
TGFb inhibitor – qHTS for Inhibitors of TGF-b; HepG2 CAGA-GFP TGF-b/SMAD3 reporter, GFP fluorescence, 18 h; TGF-beta stimulated, 500 pg/mL final; Potency, µM (top dose mostly 46.1 µM), hits mostly inhibitors; actives 1.2% (n = 410,000); AID 588855, 2011; also: nearly all actives have a fitted effect of over 65% in size
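HEPG2 CAGA-GFP cells (1000/well, DMEM with 1% FBS) were pre-incubated 2 h at 37 degrees C, given compound by pin tool, then stimulated with TGF-beta at 500 pg/mL final for 18 h before per-cell GFP fluorescence imaging.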
HepG2 tox – qHTS for Inhibitors of TGF-b: Cytotox Counterscreen; HepG2 CAGA-GFP viability, ATP luminescence, 18 h; Potency, µM (series often up to 46.1 µM), actives largely listed as cytotoxic; actives 0.76% (n = 410,000)
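HepG2 CAGA-GFP cells (1000/well, DMEM with 1% FBS) received compound, then TGF-beta at 500 pg/mL final, and were incubated 18 hours at 37 degrees C. Viability was read by CellTiter-Glo luminescence. Media-only wells were set as complete cell-killing and DMSO as no toxicity.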
HT1080 IDH1KD tx – qHTS for induction of synthetic lethality in tumor cells producing 2HG: qHTS for the HT-1080-IDH1KD cell line. HT-1080 IDH1 knockdown viability, ATP luminescence, 48 h. Potency, µM (series often up to 46.1 µM), actives largely listed as cytotoxic. actives 2% (n = 360,000). AID 686971, 2013
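IDH1KD HT-1080 cells, 750/well, RPMI + 5% FBS; compound pinned after 2 h settling; 48 h, 37 °C; CellTiter-Glo luminescence; % activity normalised to DMSO and no-cell wells; curves fitted, classed by r2 and efficacy.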
ATXN viability – Viability Counterscreen for Primary qHTS for Inhibitors of ATXN expression | AID 651635, 2014 | Potency, µM (doses to about 56.7 µM), most hits filed as cytotoxic | actives 0.49% (n = 400,000) | S2 cells (HEK-293 line with an ATXN2-luciferase reporter) viability, CellTiter-Fluor protease fluorescence, 24 h; also: nearly all actives have a fitted effect of over 40% in size
A number is an active result; ! = not active in a repeat; [ ] = another dose, or the depositor's remark. Shown are actives, neighbours in structure and some others; about 3.9% of the full set was active somewhere. Calls follow the shape of the dose curve; as a rule, active = well fitted curve in the direction sought with a large enough effect; inconclusive = small, poorly fitted or top-dose-only effect, or another doubt; inactive = no such curve, though single readings can be large; an effect the other way counts as inactive or inconclusive.

Results for CC(=O)NCCNC(=O)c1ccc(Sc2ccccc2)c([N+](=O)[O-])c1 ?
HT1080NT lethal: inactive; TGFb inhibitor: inactive; HepG2 tox: inactive; HT1080 IDH1KD tx: inactive

Results for CCc1cccc(C)c1NC(=O)CSc1nnc(CC)n2c1cc1occc12 ?
TGFb inhibitor: 7.9µM; HepG2 tox: inactive

Results for CC(C)c1ccc(O)c(NC(=O)c2ncn[nH]2)c1 ?
ATXN2 expr inh: inactive; HT1080NT lethal: inactive; TGFb inhibitor: inactive; HepG2 tox: inactive; HT1080 IDH1KD tx: inactive; ATXN viability: inactive

How did CC(C)(C)c1ccc(Cn2c(=N)n(CC(O)c3ccco3)c3ccccc32)cc1 (configuration not stated) do in these assays?
ATXN2 expr inh: inconclusive; HT1080NT lethal: 23µM; TGFb inhibitor: 16µM; HepG2 tox: inactive; HT1080 IDH1KD tx: 21µM; ATXN viability: 21µM

What do the screens show for `Cc1cc(Cl)ccc1NC(=S)NCc1cccs1`?
ATXN2 expr inh: inactive; HT1080NT lethal: 18µM; TGFb inhibitor: inactive; HepG2 tox: inactive; HT1080 IDH1KD tx: inconclusive; ATXN viability: inactive

Results for Cc1cccc(OCC(O)CNC(C)(C)C)c1C (configuration not stated) ?
ATXN2 expr inh: inactive; ATXN viability: inactive

Results for CN(C)CCCN(C(=O)CCc1ccccc1)c1nc2ccc(Cl)cc2s1 ?
ATXN2 expr inh: inconclusive; HT1080NT lethal: 23µM; TGFb inhibitor: inconclusive; HepG2 tox: inactive; HT1080 IDH1KD tx: 16µM; ATXN viability: inactive

What do the screens show for `S=C(NCc1cccs1)Nc1cc(Cl)cc(Cl)c1`?
ATXN2 expr inh: inconclusive; HT1080NT lethal: inconclusive; TGFb inhibitor: 22µM; HepG2 tox: inactive; HT1080 IDH1KD tx: inconclusive; ATXN viability: inconclusive

How did O=C(NCC1CCN(Cc2ccccc2F)CC1)Nc1ccc(F)c(Cl)c1 do in these assays?
ATXN2 expr inh: inactive; TGFb inhibitor: inconclusive; HepG2 tox: inactive; ATXN viability: inactive

What do the screens show for `Clc1ccc2nc(C3CCCCC3)c(Cc3ccccc3)n2c1`?
ATXN2 expr inh: inactive; HT1080NT lethal: inactive; TGFb inhibitor: inactive; HepG2 tox: inactive; HT1080 IDH1KD tx: inactive; ATXN viability: inactive

How did Cc1ccc(OCC(=O)Nc2ccc3nc(SCC(=O)N(C)c4ccccc4)sc3c2)cc1 do in these assays?
ATXN2 expr inh: inconclusive; TGFb inhibitor: inactive; HepG2 tox: inactive; ATXN viability: inconclusive

Results for CCSc1nnc(NC(=O)NC(CC)(C(F)(F)F)C(F)(F)F)s1 ?
ATXN2 expr inh: inconclusive; HT1080NT lethal: 18µM; TGFb inhibitor: 13µM; HepG2 tox: inactive; HT1080 IDH1KD tx: inconclusive; ATXN viability: inconclusive

How did CCOC(=O)c1ccc(NC2=CC(c3ccc(O)c(OCC)c3)N(c3ccc(C(=O)OCC)cc3)C2=O)cc1 (configuration not stated) do in these assays?
ATXN2 expr inh: inactive; TGFb inhibitor: inactive; HepG2 tox: inactive; ATXN viability: inactive

What do the screens show for `COc1ccc(C)cc1NC(=O)CNc1ccccc1CN(C)C1CCCCC1`?
ATXN2 expr inh: inactive; HT1080NT lethal: inactive; TGFb inhibitor: inactive; HepG2 tox: inactive; HT1080 IDH1KD tx: inconclusive; ATXN viability: inactive

What do the screens show for `O=C(NCCN1C(=O)S/C(=C\c2ccc(OC(F)F)cc2)C1=O)C1=COCCO1`?
ATXN2 expr inh: inactive; HT1080NT lethal: inconclusive; TGFb inhibitor: inactive; HepG2 tox: inactive; HT1080 IDH1KD tx: inconclusive; ATXN viability: inactive

Results for CC1=NNC(=O)/C1=C\c1cn(-c2ccccc2)nc1-c1ccc(Cl)cc1 ?
ATXN2 expr inh: 13µM; HT1080NT lethal: 7.3µM; TGFb inhibitor: 3.5µM; HepG2 tox: inactive; HT1080 IDH1KD tx: 5.8µM

Results for CC(=O)NC(c1ccc(Cl)cc1)c1ccc2cccnc2c1O (configuration not stated) ?
HT1080NT lethal: inconclusive; TGFb inhibitor: inconclusive; HepG2 tox: inactive; HT1080 IDH1KD tx: inconclusive; ATXN viability: inconclusive

What do the screens show for `O=C(Nc1ccc2ccccc2c1)c1ccccc1O`?
ATXN2 expr inh: inconclusive; HT1080NT lethal: 14.6µM; TGFb inhibitor: inconclusive; HepG2 tox: inactive; HT1080 IDH1KD tx: 23.1µM; ATXN viability: inactive

Results for COc1ccccc1C1CC(=O)Nc2cc3c(cc21)OCCO3 (configuration not stated) ?
ATXN2 expr inh: inactive; HT1080NT lethal: 2.2µM; TGFb inhibitor: inconclusive; HepG2 tox: inactive; HT1080 IDH1KD tx: 1.8µM; ATXN viability: inconclusive

How did Fc1cccc(NC(=S)NNc2ccccc2)c1 do in these assays?
ATXN2 expr inh: inactive; HT1080NT lethal: inactive; TGFb inhibitor: inconclusive; HepG2 tox: inactive; HT1080 IDH1KD tx: inactive; ATXN viability: inactive

Results for CC(C)(C)c1ccc(C(=O)NNC(=O)c2ccc(Cl)cc2)cc1 ?
ATXN2 expr inh: inactive; HT1080NT lethal: inactive; TGFb inhibitor: inactive; HepG2 tox: inactive; HT1080 IDH1KD tx: inactive; ATXN viability: inactive

Results for O=c1[nH]c(Nc2nc3ccccc3o2)nc2c1CCCC2 ?
ATXN2 expr inh: inconclusive; HT1080NT lethal: 2.2µM; TGFb inhibitor: inconclusive; HepG2 tox: inactive; HT1080 IDH1KD tx: 4µM; ATXN viability: inconclusive

Results for O=C(CSc1nc2ccccc2n1Cc1cccc(C(F)(F)F)c1)NCc1ccccc1 ?
ATXN2 expr inh: inactive; TGFb inhibitor: inconclusive; HepG2 tox: inactive; ATXN viability: inactive

How did Cc1ccc(/C=N/NC(=O)CCCOc2ccc(Cl)cc2Cl)cc1 do in these assays?
ATXN2 expr inh: inactive; HT1080NT lethal: 15µM; TGFb inhibitor: inactive; HepG2 tox: inactive; HT1080 IDH1KD tx: 15µM; ATXN viability: inconclusive

How did Cc1cccc(C(=O)NCc2nc(-c3ccccc3NC(=O)C3CCCO3)oc2C)c1 (configuration not stated) do in these assays?
ATXN viability: inactive

Results for Cc1ccccc1NC(=S)N=Nc1c(O)n(C)c2ccc(S(=O)(=O)N3CCOCC3)cc12 ?
ATXN2 expr inh: inactive; HT1080NT lethal: inconclusive; TGFb inhibitor: 5.62µM; HepG2 tox: inactive; HT1080 IDH1KD tx: 20.6µM; ATXN viability: inactive

What do the screens show for `COc1ccccc1C1c2ccc3ccccc3c2Oc2ncn(CCCO)c(=N)c21` (configuration not stated)?
ATXN2 expr inh: inactive; HT1080NT lethal: 21µM; TGFb inhibitor: inactive; HepG2 tox: inactive; HT1080 IDH1KD tx: 23µM; ATXN viability: 20µM
